Screening results (PubChem BioAssay)
D2 PAM-1: positively modulates the human D2 dopamine receptor allosterically | P14416 | HEK293 T-REx D2, calcium flux, EC20 dopamine potentiation | potentiation, % at 10 µM | actives 0.34% (n = 340,000) | AID 485347;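 active = potentiation over 3 SD above the plate norm, cut at about 30% in these data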
Target sequence (P14416 whole entry, looked up): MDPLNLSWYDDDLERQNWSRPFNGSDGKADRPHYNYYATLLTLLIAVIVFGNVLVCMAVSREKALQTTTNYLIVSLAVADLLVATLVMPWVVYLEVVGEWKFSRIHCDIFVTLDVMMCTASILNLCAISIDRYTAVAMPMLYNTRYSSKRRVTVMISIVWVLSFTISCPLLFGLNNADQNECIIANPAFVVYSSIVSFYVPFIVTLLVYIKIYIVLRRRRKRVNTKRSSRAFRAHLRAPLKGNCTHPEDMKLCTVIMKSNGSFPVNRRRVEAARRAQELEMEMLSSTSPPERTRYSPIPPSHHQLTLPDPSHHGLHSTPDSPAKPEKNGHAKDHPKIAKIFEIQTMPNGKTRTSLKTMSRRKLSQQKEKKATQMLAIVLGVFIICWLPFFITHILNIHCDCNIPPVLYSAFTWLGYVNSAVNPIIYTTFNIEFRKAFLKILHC
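Cells plated with tetracycline inducer and held overnight at 30 C; calcium dye loaded 30–90 min at room temperature; baseline taken, compound added and read 180 s; EC20 dopamine then added and read 180 s.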
D2 PAM-2: positive allosteric modulators of human D2 dopamine receptor; actives 0.23% (n = 360,000); potentiation, % (test concentration not listed); DiscoveRx D2 beta-arrestin cells, luminescence, 90 min; 100% = 57 uM dopamine signal; in the data active = potentiation above about 50%; inconclusive = mostly about 30% to 49%
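D2 cells co-treated with compound plus 50 nM dopamine (EC20) for 90 min at 37 deg C to detect potentiation. Beta-arrestin recruitment was read as enzyme-fragment luminescence after 1 h at ambient temperature. Full response was set by 57 uM dopamine.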
D2 ag-1: agonists of human D2 dopamine receptor | AID 485358 | P14416 | actives 0.53% (n = 340,000) | HEK293 T-REx D2 cells, calcium flux agonist mode | activation, % at 2 µM;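 active = activation over 3 SD above normal in the single-dose calcium agonist read, cut at about 30% in these data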
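Agonism is scored from calcium flux in a force-coupled, inducible HEK293 cell line expressing D2, read kinetically for 180 s after compound addition against dopamine controls.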
D2 antag: antagonizes the human D2 dopamine receptor; P14416; HEK293 TREx D2 cells, calcium flux, dopamine EC80; inhibition, % at 10 µM; actives 2% (n = 340,000); AID 485344; in the data active = inhibition above about 30%; inactive = below that, where a call was filed
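Overnight-induced (tetracycline, 30 C) HEK293 T-REx cells carrying force-coupled D2 receive a no-wash calcium dye, then compound, then EC80 dopamine at 180 s; signals are read kinetically throughout.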
D2 ag-2: agonists of human D2 dopamine receptor (beta-arrestin). activation, % (no concentration beside the values). actives 0.084% (n = 360,000). P14416. DiscoveRx PathHunter D2 beta-arrestin, luminescence, 90 min; 100% = 57 uM dopamine signal; in the data active = activation above about 40%; inconclusive = between about 15% and that limit
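Agonist mode: compounds alone added to overnight-plated D2 PathHunter cells for 90 min at 37 C, with 57 uM final dopamine (EC100) defining full response. Beta-arrestin recruitment detected by chemiluminescent reagent, read after 1 h at ambient temperature.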
Numbers stand for hits; – = inactive; ? = inconclusive; · = not tested or not shown. Compounds with a hit are over-represented: about 2.4% of the library has one in this group of screens.

SMILES	D2 PAM-1	D2 PAM-2	D2 ag-1	D2 antag	D2 ag-2
COc1cc(F)cc(C2=CC(=O)C[C@H](c3ccc(F)cc3)C2)c1	–	–	–	–	–
COC(CNS(=O)(=O)c1ccc(Cl)cc1)c1ccccc1 (stereo unspecified)	–	–	–	–	–
O=c1c2c3c(sc2nc2n1CCCCC2)CCCCC3	–	·	–	57	·
CCSc1nc2ccccc2n1CCC(=O)O	–	–	–	45	–
Cc1ccc(CNC(=O)CN2CCN(Cc3ccc(F)cc3)C2=O)cc1	–	·	·	·	·
CC(C)CCNC(=O)c1ccc2c(c1)N(C)C(=O)c1ccccc1S2	–	–	–	47.4	–
CSc1cccc(NC(=O)CN2C(=O)COc3ccc(S(=O)(=O)N4CCC(C)CC4)cc32)c1	–	·	–	·	·
COc1cc(/C=C2\CC/C(=C\c3cc(OC)c(O)c(OC)c3)C2=O)cc(OC)c1O	–	–	–	–	–
CSCCC(NC(=O)C1CCCCC1)C(=O)Nc1ccc(F)c(Cl)c1 (stereo unspecified)	–	·	–	·	·
Cn1cc(/C=N/NC(=O)c2cc3cc(Br)ccc3o2)c2ccccc21	–	–	–	66	–
O=c1c(N2CCN(c3cccc(Cl)c3)CC2)csc2ccccc12	–	·	–	·	·
CCOc1ccccc1NC(=O)Cn1c(=O)n(CCCCC(=O)NCCCOC)c(=O)c2ccccc21	–	·	–	·	·
CCCOc1ccc(Oc2nc(NCC(C)C)nc(N(C)C)n2)nn1	–	·	·	·	·
COc1cc(NC(=O)C2CCN(S(=O)(=O)c3c(C)noc3/C=C/c3c(C)cc(C)cc3C)CC2)cc(OC)c1	–	·	–	·	·
CN(CC(=O)Nc1ccc(OC(F)(F)F)cc1)C(=O)/C=C/c1cc2c(cc1[N+](=O)[O-])OCO2	–	–	–	80	–
CCC1CN(C(=O)N2CCC(C(=O)NCCc3ccccc3Cl)CC2)c2cc(C)ccc2O1 (stereo unspecified)	–	·	–	·	·
Cc1cc2n(n1)C(c1ccccc1)CC(c1ccc(Br)cc1)=N2 (stereo unspecified)	–	–	–	52	–
Cc1cccc(C)c1OCCN1C(=O)NC(C)(c2ccccc2)C1=O (stereo unspecified)	39	–	–	–	–
Cc1c(Cl)cccc1NC(=O)C(C)n1nc(C)c2c(C)n(-c3ccccc3)nc2c1=O (stereo unspecified)	–	·	–	·	·
COc1ccc(CCNC(=O)CSc2ccccc2)cc1OC	–	–	–	–	–
CCCN1C(=O)/C(=C/c2c(N3CCNC(=O)C3CC(=O)OCC)nc3c(C)cccn3c2=O)SC1=S (stereo unspecified)	–	–	81	–	–
CCc1ccccc1NC(=O)Cn1nc(C)c2nn(-c3ccc(Cl)cc3)c(C)c2c1=O	–	·	·	·	·
CCOc1cc(C(=O)Nc2ccc3oc(-c4ccc(F)cc4Cl)nc3c2)cc(OCC)c1OCC	–	·	·	·	·
O=C(NCc1cccs1)C1CCCN1C(=O)Nc1ccccc1 (stereo unspecified)	–	–	–	–	–
COC(=O)c1ccc(OC(=O)CN2C(=O)c3ccccc3C2=O)cc1	–	74.7	–	–	–
SMILES	D2 PAM-1	D2 PAM-2	D2 ag-1	D2 antag	D2 ag-2
O=S(=O)(/N=C(\c1ccccc1)N1CCOCC1)c1cccs1	–	–	–	–	–
COc1ccccc1-c1cc(C(=O)NCc2ccc(F)cc2)no1	–	–	–	74.1	–
C=CCn1c(SCc2cc(=O)n3ccsc3n2)nc2sc(C)c(C)c2c1=O	36	–	–	–	–
O=C(OCCN1C(=O)c2cccc3c(N4CCOCC4)ccc(c23)C1=O)c1cccc(Cl)c1	–	–	74.4	34.6	–
CCOC(=O)C1CCN(C(=O)Cc2c(F)cccc2Cl)CC1	–	–	–	30.8	–
CCOc1ccc(S(=O)(=O)N(C(=O)c2ccco2)c2cc3sc(=O)oc3c3ccccc23)cc1	–	150	–	–	?
CC(C)Oc1ccc(C2CC(=O)N(c3ccccc3)C2=O)cc1 (stereo unspecified)	·	–	·	·	–
COc1ccc(CNC(=O)Nc2cccc(C(F)(F)F)c2)cc1OC	–	–	–	46	–
COC(=O)/C(C#N)=C1/SC=C(C)N1c1ccccc1	34	–	·	·	–
CC(C)c1ccc2occ(-c3nn[nH]n3)c(=O)c2c1	–	–	–	32.4	–
Cc1ccccc1CSCCNC(=O)CN(c1ccccc1)S(=O)(=O)N(C)C	–	·	–	·	·
CC1CCN(CCOCCOc2ccccc2-c2ccccc2)CC1	–	–	–	56	–
CCc1cccc(-n2nnc(-c3nc(-c4ccc5c(c4)OCO5)no3)c2C)c1	–	·	·	·	·
COc1ccc(/C(N)=N/OC(=O)c2ccco2)cc1OC	32	–	–	–	–
CCn1cnc2c1c(=O)n(Cc1csc(-c3ccccc3)n1)c(=O)n2Cc1ccccc1	–	–	–	–	–
CC(Oc1ccc(Br)cc1)C(=O)Nc1ncn[nH]1 (stereo unspecified)	–	·	–	·	·
Cc1cc(NC(=O)CCC(=O)N(CCC(C)C)C(C(=O)NC2CCCC2)c2ccccc2C)no1 (stereo unspecified)	–	–	–	51	–
CCC(=O)N1CCc2cc(S(=O)(=O)NCCC(=O)N3CCN(c4ccccc4)CC3)ccc21	–	–	–	34.3	–
c1ccc(Cc2nnc3sc(-c4cccs4)nn23)cc1	–	–	–	73	–
Fc1cccc(F)c1CN1CCN(c2ncccn2)CC1	–	–	33.5	–	?
Cc1cc(NS(=O)(=O)c2ccccc2)cc(Cl)c1O	–	88	–	–	?
CCCNC(=O)C(Cc1cccc(Cl)c1)NC(=O)c1ccc(C#N)cc1 (stereo unspecified)	–	–	–	–	–
CCc1ccc(NC(=O)C2=CC(c3ccc4c(c3)OCO4)=NS(=O)(=O)N2C)cc1	–	·	–	·	·
O=Cc1c(N2CCCCC2)nc2ccccn2c1=O	–	–	–	–	–
CCn1nnnc1-c1ccc(OC)c(S(=O)(=O)Nc2ccc(OC)cc2)c1	–	–	–	36	–
SMILES	D2 PAM-1	D2 PAM-2	D2 ag-1	D2 antag	D2 ag-2
CN1CCN(CCC(=O)Nc2cccc(Br)c2)CC1	–	–	–	–	–
Cc1ccc(-c2cn3c(n2)sc2cc(C(=O)NC4CCCCC4)ccc23)cc1	–	·	–	·	·
Cc1nnc(NC(=O)CSc2nnc(C(C)NC(=O)c3ccccc3F)n2C)s1 (stereo unspecified)	–	–	–	–	–
CCOc1cc(Cn2c(-c3ccc(O)c(OCC)c3)nc3ccccc32)ccc1O	–	·	–	·	·
CCN1CCN(Cc2ccc(OCc3ccccc3)cc2)CC1	32	–	–	–	–
COc1cc(C(=O)N2CCN(c3ccc(Nc4ccccc4)nn3)CC2)cc(OC)c1OC	–	·	–	·	·
